In the supplement of paper PMC10981050:
Where “and” joins values, the source holds several entries; their conditions need not be identical. Equal entries are not always repeated. Structures can show the parent of a compound that is named as a salt.

Assays:
Experiment in all cases: cell viability relative to vehicle control; higher = less cytotoxic
Details in all cases: 10 µM
[1] = test system: K562
In short: (§1)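 Each screen used CRISPR-edited mutant and wild-type clones from four leukaemia lines. Compounds were acoustically dispensed at a single 10 µM dose, and CellTiter-Glo luminescence was read after 48 h with the supernatant first removed. Viability was analysed in Genedata Screener and given as percent of the on-plate vehicle control.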

[2] = test system: MARIMO
In short: as §1

[3] = test system: MOLM14
In short: as §1

[4] = test system: OCI-AML2
In short: as §1

SMILES	cell viability ([1]; SRSF2 genotype: SRSF2 P95H/wt)	cell viability ([1]; SRSF2 genotype: SRSF2 wt/wt) [%]	cell viability ([2]; SRSF2 genotype: SRSF2 P95H/wt) [%]	cell viability ([2]; SRSF2 genotype: SRSF2 wt/wt) [%]	cell viability ([3]; SRSF2 genotype: SRSF2 P95H/wt) [%]	cell viability ([3]; SRSF2 genotype: SRSF2 wt/wt) [%]	cell viability ([4]; SRSF2 genotype: P95H/wt) [%]	cell viability ([4]; SRSF2 genotype: wt/wt) [%]
CCC(=O)NC[C@@H]1C[C@H]1c1cccc2c1CCO2 [Tasimelteon]	92.1% and 87.6%	84.4	92.1	101	89	93.1	88	99.3
COc1cc(C[C@@H](CO[C@@H]2O[C@H](CO)[C@@H](O)[C@H](O)[C@H]2O)[C@H](CO[C@@H]2O[C@H](CO)[C@@H](O)[C@H](O)[C@H]2O)Cc2ccc(O)c(OC)c2)ccc1O [Secoisolariciresinol diglucoside]	96.7% and 93.6%	98.9	90	101	101	98.5	96.8	104
C[C@H](NC(=O)/C(C#N)=C/c1cccc(Br)n1)c1ccccc1	25.6% and 17.4%	20.6	11.2	7.31	2.5	0.75	10.2	7.71
Cc1c[nH]c(=O)[nH]c1=O [Thymine]	99.9% and 101%	96.8	101	95.1	109	102	106	101
N#Cc1c(O)c2c(-c3ccc(-c4ccccc4O)cc3)csc2[nH]c1=O	102% and 100%	103	99.1	103	104	99	93.1	101
c1cncc(-c2cn[nH]n2)c1	78.5% and 56.7%	64.2	88.4	96.6	88.6	99.2	31.8	34.6
CCC(=O)NS(=O)(=O)c1ccc(-c2c(-c3ccccc3)noc2C)cc1 [Parecoxib Sodium]	102% and 91.9%	100	101	104	93.4	104	92.3	97.3
Cc1cccc(C)c1N(CC(=O)Nc1ccc(-c2ncon2)cc1)C(=O)C1CCS(=O)(=O)CC1 [Amenamevir]	99.9% and 92.8%	98.8	94.5	106	96.4	105	88.5	93.4
CC1(C)CC[C@]2(C(=O)O[C@@H]3O[C@H](CO)[C@@H](O)[C@H](O)[C@H]3O)CC[C@]3(C)C(=CC[C@@H]4[C@@]5(C)CC[C@H](O[C@@H]6O[C@H](C(=O)O)[C@@H](O)[C@H](O)[C@H]6O[C@@H]6O[C@H](CO)[C@@H](O)[C@H](O)[C@H]6O)C(C)(C)[C@@H]5CC[C@]43C)[C@@H]2C1 [Ginsenoside Ro]	101% and 95.6%	95.9	102	110	100	98.5	97.8	109
O=C1C[C@@H]2[C@@H](CO)[C@H](O)C[C@@H]2O1 [Corey Lactone Diol]	110%	101	105	110	102	108	101	93.3
COC(=O)c1ccc(O)c(OC)c1 [Methyl Vanillate]	101% and 96.9%	102	90.7	104	103	103	95.2	107
N#Cc1c(Oc2ccc(F)c(NC(=O)Cc3cccc(C(F)(F)F)c3)c2)ccc2nc(NC(=O)C3CC3)sc12	12.9% and 18.9%	19	40.9	36.8	36.6	25.9	31.6	36.8
CC1OC(OC2C(CO)OC(OCC3OC(OC(=O)C45CCC(C)(C)CC4C4=CCC6C7(C)CCC(OC8OCC(O)C(O)C8O)C(C)(CO)C7CCC6(C)C4(C)CC5)C(O)C(O)C3O)C(O)C2O)C(O)C(O)C1O (configuration not stated) [Hederacoside D]	98.3% and 104%	101	95.7	103	105	99.3	97	103
CC1(C)OC(=O)C=C[C@]2(C)[C@H]3CC[C@@]4(C)[C@H](c5ccoc5)OC(=O)[C@H]5O[C@]54[C@]3(C)C(=O)C[C@@H]12 [Obacunone]	103% and 98.1%	95.4	92.7	95.5	97.4	102	91.1	93.6
CCOc1cc(C(=O)N2CCC(N3CCN(C)CC3)CC2)ccc1Nc1ncc2c(n1)N(C1CCCC1)c1ccccc1C(=O)N2C	10.3% and 7.13%	15.2	35.2	35.2	0.3	0.37	2.24	10.6
CNS(=O)(=O)Nc1nccc(Cc2c(C)c3ccc(Oc4ncccn4)cc3oc2=O)c1F	59.5% and 66.4%	72.2	36	36.9	44.7	30.6	37.6	40.4
Nc1ccc(S(=O)(=O)Nc2ncccn2)cc1 [Sodium sulfadiazine]	98.3% and 99.1%	102	106	97.4	98.1	102	109	96.8
O=C1N=C(O)NC1(c1ccccc1)c1ccccc1 [Phenytoin sodium (Dilantin)]	98% and 104%	96.8	104	103	97.7	102	103	94
CO[C@H]1C(=O)[C@]2(C)[C@@H](OC)C[C@H]3OC[C@@]3(OC(C)=O)[C@H]2[C@H](OC(=O)c2ccccc2)[C@]2(O)C[C@H](OC(=O)[C@H](O)[C@@H](NC(=O)OC(C)(C)C)c3ccccc3)C(C)=C1C2(C)C [Cabazitaxel (Jevtana)]	24.8% and 36.9%	36.7	7.53	5.43	8.88	4.79	7.39	16
COC(=O)C=Cc1ccc(O)c(OC)c1 [Ferulic acid methyl ester]	106% and 99.9%	108	95.4	104	105	104	104	104

SMILES	cell viability ([1]; SRSF2 genotype: SRSF2 P95H/wt)	cell viability ([1]; SRSF2 genotype: SRSF2 wt/wt) [%]	cell viability ([2]; SRSF2 genotype: SRSF2 P95H/wt) [%]	cell viability ([2]; SRSF2 genotype: SRSF2 wt/wt) [%]	cell viability ([3]; SRSF2 genotype: SRSF2 P95H/wt) [%]	cell viability ([3]; SRSF2 genotype: SRSF2 wt/wt) [%]	cell viability ([4]; SRSF2 genotype: P95H/wt) [%]	cell viability ([4]; SRSF2 genotype: wt/wt) [%]
CCCN(CCC)C(=O)C1=Cc2ccc(-c3ccc(C(=O)N4CCCC4)cc3)cc2N=C(N)C1 [Motolimod (VTX-2337)]	34.5% and 40.5%	38.8	33.2	25.7	26.5	31	21.7	29
COc1ccc2cccc(CCNC(C)=O)c2c1 [Agomelatine]	110% and 101%	104	97.7	106	104	102	101	101
CCCCN1CCCC[C@H]1C(=O)Nc1c(C)cccc1C [Levobupivacaine HCl]	82.7% and 79.1%	80.2	82.3	85.1	83.5	88.7	82.3	90.8
Cc1ccnc2c1NC(=O)c1cccnc1N2C1CC1 [Nevirapine (Viramune)]	101% and 89.6%	95.5	93.3	99.3	89.9	0.15	91.6	104
CC#CCn1c(N2CCC[C@@H](N)C2)nc2c1c(=O)n(Cc1nc(C)c3ccccc3n1)c(=O)n2C [Linagliptin (BI-1356)]	99% and 103%	103	98	97	101	106	110	93.6
Cn1cc(/C=C2\C(=O)Nc3cccnc32)c2ccccc21	98% and 98.2%	96.4	91.2	94.3	25.7	22.9	49.4	56.2
CC(=O)/N=c1/sc(S(N)(=O)=O)nn1C [Methazolamide]	109% and 102%	95.2	106	111	98.5	102	100	105
O.O=C([O-])c1ncccc1O.O=C([O-])c1ncccc1[O-].[H+].[O]=[V][OH] [VO-Ohpic trihydrate]	100% and 92.1%	95.5	106	102	122	110	121	119
CC(C)(C)C(O)C(=Cc1ccc(Cl)cc1)n1cncn1 (configuration not stated) [Uniconazole]	95.8% and 99.3%	96.5	92.2	101	93.9	105	93.8	91.2
CCCCC[C@H](O)/C=C/[C@H]1[C@H](O)CC(=O)[C@@H]1C/C=C\CCCC(=O)O [Dinoprostone]	99%	99.1	91.4	79.3	59.1	62	74.5	67.5
O=C(Cn1ccnc1[N+](=O)[O-])NCc1ccccc1 [Benznidazole]	96.1% and 92.1%	95.9	96.6	92.8	97.1	99.4	103	100
COc1ccc2cc(-c3nc(-c4ccc([S+](C)[O-])cc4)[nH]c3-c3ccncc3)ccc2c1 (configuration not stated) [Tie2 kinase inhibitor]	79% and 60.2%	93.8	88.6	95.9	101	94.6	78.5	84.3
CCCNC(=O)C1OC1C(=O)NC(C(=O)N1CCCC1C(=O)OC)C(C)CC (configuration not stated) [CA-074 methyl ester (CA-074 Me)]	76.9% and 62.3%	70.2	66	90.1	18.2	11.8	25.6	24.1
CN(C)c1cc(NC(=O)CNC(C)(C)C)c(O)c2c1CC1CC3C(N(C)C)C(=O)C(C(N)=O)=C(O)C3(O)C(=O)C1=C2O (configuration not stated) [Tigecycline]	94.1%	97.6	94.9	97.2	99.2	96.9	106	95.7
Cc1cc(Nc2cc(N3CCN(C)CC3)nc(/C=C/c3ccccc3)n2)n[nH]1 [ENMD-2076 L-(+)-Tartaric acid]	22.5% and 29.7%	22.9	34.8	30.7	2.93	6.51	7.71	14.7
CCN(CC)c1ccc(C=NNC(=O)c2ccc(O)cc2)cc1	46.8% and 47.9%	51.9	53.8	52.2	56.2	49.9	70.1	69.3
O=C(/C=C/c1ccc(O[C@@H]2O[C@H](CO)[C@@H](O)[C@H](O)[C@H]2O)cc1)c1ccc(O)cc1O [Isoliquiritin]	96.8% and 98%	105	103	97.6	69.7	87.6	111	107
COc1nc2ccc(Br)cc2cc1[C@@H](c1ccccc1)[C@@](O)(CCN(C)C)c1cccc2ccccc12 [Bedaquiline fumarate]	55% and 58.7%	74.9	63.9	55.5	41.6	54.7	24.1	21.3
O=c1c(O)c(-c2ccc(O)c(O)c2)oc2cc(O)ccc12 [Fisetin (Fustel)]	102% and 108%	105	104	100	86.8	103	102	95.1
